The list is not random: actives were taken first. Their share in the collection is about 8%.
LASV entry inh: Lassa virus entry inhibition; Lassa virus pseudotyped entry inhibition, cell-based qHTS; Potency, µM (titrated, usually from 49.2 µM), inactives show at the highest dose activity change, negative = inhibition, hits mostly inhibitors; 18,000 tested, 4.1% active; AID 720533
Marburg entry: blocks Marburg virus binding or cell entry | Marburg virus pseudotype entry/binding inhibition, cell-based | Potency, µM (series often up to 49.2 µM), inactives show top-dose activity change, negative = inhibition, usual class: inhibitors | 18,000 tested, 6.5% active
* marks the source's active call; other numbers are inactive results; [ ] = remark or other dose. Calls come from the whole dose curve; tested in HEK293 cells. % is set by controls: 0 for no effect and ±100 for the full control effect; potency is the fitted concentration of half-maximal effect.

NC(=O)c1cccc(Nc2nccc(Nc3cccc(F)c3)n2)c1 was read as LASV entry inh 32.0% and Marburg entry -59.6%.
`CN1CCCC[C@@H]1CCN1c2ccccc2Sc2ccc(S(C)=O)cc21` (some centres not stated) gave LASV entry inh -0.1%[17.8 µM] and Marburg entry inconclusive.
`CN1CC(O)C2=CC(=O)C(=O)C=C21` (configuration not stated) gave LASV entry inh 0.6% and Marburg entry 8.91µM*.
`COc1ccc(-c2ccc3c(NC(=O)C4CC4)n[nH]c3n2)cc1` gave LASV entry inh 3.6% and Marburg entry 49.3%.
Screening C=CC[C@@H]1C=C[C@H](ON=C(C)CCN2CCc3nc(CC)c(CC)cc3C2)[C@H](CO)O1 returned LASV entry inh -29.4%[8.59 µM] and Marburg entry inconclusive.
For COCC=CC1=CC2=CC(=O)C(C)(OC(=O)c3cnc4ccccc4n3)C(=O)C2=CN1CC1CC1 (configuration not stated) the results were LASV entry inh 13.0%[8.59 µM] and Marburg entry 58.0%[8.59 µM].
Screening O=C(O)c1ccccc1Nc1cccc(OCc2ccc3ccccc3n2)c1 returned LASV entry inh 15.8µM* and Marburg entry inconclusive.
Cn1cc(C(=O)OCC2CCN(CCNS(C)(=O)=O)CC2)c2ccccc21 was read as LASV entry inh 1.8% and Marburg entry inconclusive.
`Cc1cc2c(c(=O)n1Cc1ccccc1)[C@H]1O[C@](CCCCN3C(=O)c4ccccc4C3=O)(Cc3cc(C#N)ccc31)O2` gave LASV entry inh -3.2%[8.59 µM] and Marburg entry inconclusive.
CCN(CC)C(C)CN1c2ccccc2Sc2ccccc21 (configuration not stated) was read as LASV entry inh 14.1µM* and Marburg entry 1.58µM*.
Screening NC(=O)c1ncn(C2OC(CO)C(O)C2O)c1N (configuration not stated) returned LASV entry inh 15.5% and Marburg entry 9.8%.
For CC[C@@H]1OC(=O)[C@H](C)[C@H](O[C@@H]2C[C@](C)(OC)[C@H](O)[C@H](C)O2)[C@H](C)[C@H](O[C@@H]2O[C@@H](C)C[C@@H](N(C)C)[C@@H]2O)[C@](C)(O)C[C@H](C)C(=O)[C@H](C)[C@H](O)[C@]1(C)O the results were LASV entry inh 22.0%[17.8 µM] and Marburg entry 0.8%[17.8 µM].
`Cc1cc2c(c(=O)o1)[C@H]1O[C@](c3ccsc3)(Cc3c1ccc1ccccc31)O2` gave LASV entry inh 13.2%[8.59 µM] and Marburg entry inconclusive.
For C[C@@H](COc1ccccc1)N(CCCl)Cc1ccccc1 the results were LASV entry inh 20.2%[17.8 µM] and Marburg entry -28.4%[17.8 µM].
CCCCCC(=O)N1C[C@H](O)[C@@H](n2cc(C3CC3)nn2)C[C@H]1c1ccc(C)cc1 was read as Marburg entry 9.6%.
`CN1CCN(C2=Nc3ccccc3Sc3ccc(Cl)cc32)CC1` gave LASV entry inh inconclusive and Marburg entry 25.1µM*.
`NS(=O)(=O)c1ccc(Nc2cc(-c3ccc(O)c(F)c3)[nH]n2)cc1` gave LASV entry inh 39.4% and Marburg entry -26.6%.
Screening C=CC[C@@H]1C=C[C@@H](OC(=O)OCC)[C@@H](COC(=O)OCC)O1 returned LASV entry inh -9.0%[8.59 µM] and Marburg entry 17.4%[8.59 µM].
Screening CCN(CC)CCOc1ccc(Cc2ccccc2)cc1 returned LASV entry inh 7.1% and Marburg entry 10µM*.
For CSc1ccc2c(c1)N(CCC1CCCCN1C)c1ccccc1S2 (configuration not stated) the results were LASV entry inh 22.4µM* and Marburg entry 7.94µM*.
`CCC1/C=C/C=CCC(C)C(O)[C@@](C)(O)C(=O)C(C)C(O)C(C)C(=O)C(C)C(O)C(C)C=CC(=O)O[C@H]2C(C)C(CC1)O[C@]1(CCC(C)C(CC(C)O)O1)C2C` (some centres not stated) gave LASV entry inh inconclusive and Marburg entry 0.0794µM*.
`Cc1ccc2c(-c3ccnc(Nc4cccc(C(F)(F)F)c4)n3)c(-c3ccccc3)nn2n1` gave Marburg entry 3.97µM*.
Screening COc1ccc2cc1Oc1ccc(cc1)CC1c3cc(c(OC)cc3CCN1C)Oc1c(OC)c(OC)cc3c1C(C2)N(C)CC3 (configuration not stated) returned LASV entry inh 11.2µM* and Marburg entry 1.58µM*.
C=C(C)C(=O)OC[C@@H]1CN2[C@H](c3ccc(Br)cc3)[C@H](C)CC[C@H]2C(=O)O1 was read as LASV entry inh 10.6%[8.59 µM] and Marburg entry 45.7%[8.59 µM].
O=C(OCc1cn([C@@H]2CN(CC3CCCCC3)[C@@H](c3ccccc3)C[C@@H]2O)nn1)c1ccccc1 was read as Marburg entry -27.6%.
`O[C@@H]1C[C@H](c2ccccc2)N(Cc2cccs2)C[C@@H]1n1cc(C2CC2)nn1` gave LASV entry inh 9.7% and Marburg entry 26.0%.
Screening CC(=O)OC[C@H]1O[C@H](CCON=C(C)CCN2CCCc3nc(C)c(C)cc32)C=C[C@H]1OC(C)=O returned LASV entry inh -19.5%[8.59 µM] and Marburg entry -28.1%[8.59 µM].
`COc1ccc(CN2CCCC(c3nc(-c4ccncc4)ncc3-c3ccccc3C)C2)c(OC)c1` (configuration not stated) gave LASV entry inh 17.8µM* and Marburg entry 3.55µM*.
COc1cc(-c2ccc(C(F)(F)F)cn2)cc2c1OCCN(S(=O)(=O)C[C@]13CC[C@H](CC1=O)C3(C)C)C2 was read as LASV entry inh 12.6µM* and Marburg entry inconclusive.
Screening COC[C@@H]1N[S+](=O)([O-])c2ccc(Br)cc2O[C@@H]1c1ccccc1 returned LASV entry inh -7.8% and Marburg entry -6.7%.
Screening c1cnn2ncc(-c3ccnc(Nc4ccc5c(c4)OCCO5)n3)c2c1 returned Marburg entry 2.81µM*.
For CCCCN(CCCC)C(=S)[S-].CCCCN(CCCC)C(=S)[S-].[Zn+2] the results were LASV entry inh 11.2µM* and Marburg entry 6.31µM*.
`CN1CCN(Cc2ccc(-c3cc4ncnc(Nc5ccc(OCc6cccc(F)c6)c(Cl)c5)c4s3)o2)CC1` gave LASV entry inh inconclusive and Marburg entry 9.96µM*.
For CC(C)NC[C@@H](O)COc1ccc(CC(N)=O)cc1 the results were LASV entry inh 0.8% and Marburg entry -24.3%.
`O=C(NN=C1C[C@@H](O)[C@H](O)[C@H]2[C@@H]3C(=O)N(c4cccc(Oc5ccccc5)c4)C(=O)[C@@H]3CC[C@H]12)OCc1ccccc1` gave Marburg entry 4.0%[8.59 µM].
For CC(CCC(=O)OC[C@H]1O[C@H](C#Cc2ccccc2)C=C[C@H]1Oc1ccc(C)cc1)=NOC[C@@H](O)[C@H]1O[C@@H]2OC(C)(C)O[C@H]2[C@@H]1O the results were Marburg entry -2.1%[8.59 µM].
CC(Nc1oc(-c2ccccc2)nc1C(C)(C)C)c1ccccc1 (configuration not stated) was read as Marburg entry -4.8%[8.59 µM].
Screening CCCCn1c(C)cc2c(c1=O)[C@H]1O[C@](c3ccsc3)(Cc3cc(OC)c(OC)cc31)O2 returned LASV entry inh 4.3%[8.59 µM] and Marburg entry inconclusive.
`CCCC=Cc1ccc(CN2C(C(C)C)C(=O)N(Cc3cn(Cc4ccco4)nn3)CCS2(=O)=O)cc1` (configuration not stated) gave LASV entry inh -9.7% and Marburg entry inconclusive.
`COC(=O)CN1CN(c2ccccc2)C2(CCN(Cc3ccc4ccccc4c3)CC2)C1=O` gave LASV entry inh -1.8% and Marburg entry inconclusive.
For C/C=C/c1ccc(OC)cc1 the results were LASV entry inh -3.2% and Marburg entry 15.8%.
`COc1cccc(CO[C@H]2C=C[C@@H](c3ccccc3)O[C@H]2CO)c1` gave LASV entry inh -25.8%[8.59 µM] and Marburg entry -7.5%[8.59 µM].
`CCCCCCCCCCCCCCCC[N+](C)(C)CCN(Cc1ccc(OC)cc1)c1ncccn1` gave LASV entry inh 4.3%[17.8 µM] and Marburg entry -10.8%[17.8 µM].
For COC(=O)[C@H]1[C@@H](c2ccccc2)NC(=O)N(CCc2cc(OC)c(OC)c(OC)c2)[C@@H]1C the results were LASV entry inh 3.0%[8.59 µM] and Marburg entry -23.7%[8.59 µM].

Bioassay records (PubChem BioAssay)
